Compounds with a hit are over-represented: about 10% of the library has one in this group of screens.
JMJD2A Tudor inh: JMJD2A Tudor domain (human) inhibition | O75164 | AlphaScreen JMJD2A-Tudor / H3K4me3 peptide binding | Potency, µM (doses to about 114 µM), without a hit: top-dose activity change, negative = inhibition, hits mostly inhibitors | 4.4% of 390,000 active; further: on the % scale 0 is the no-effect control and ±100 the full control effect; nearly all actives have a fitted effect of over 50% in size
Target sequence (O75164 whole entry, looked up, the tested form may be a part): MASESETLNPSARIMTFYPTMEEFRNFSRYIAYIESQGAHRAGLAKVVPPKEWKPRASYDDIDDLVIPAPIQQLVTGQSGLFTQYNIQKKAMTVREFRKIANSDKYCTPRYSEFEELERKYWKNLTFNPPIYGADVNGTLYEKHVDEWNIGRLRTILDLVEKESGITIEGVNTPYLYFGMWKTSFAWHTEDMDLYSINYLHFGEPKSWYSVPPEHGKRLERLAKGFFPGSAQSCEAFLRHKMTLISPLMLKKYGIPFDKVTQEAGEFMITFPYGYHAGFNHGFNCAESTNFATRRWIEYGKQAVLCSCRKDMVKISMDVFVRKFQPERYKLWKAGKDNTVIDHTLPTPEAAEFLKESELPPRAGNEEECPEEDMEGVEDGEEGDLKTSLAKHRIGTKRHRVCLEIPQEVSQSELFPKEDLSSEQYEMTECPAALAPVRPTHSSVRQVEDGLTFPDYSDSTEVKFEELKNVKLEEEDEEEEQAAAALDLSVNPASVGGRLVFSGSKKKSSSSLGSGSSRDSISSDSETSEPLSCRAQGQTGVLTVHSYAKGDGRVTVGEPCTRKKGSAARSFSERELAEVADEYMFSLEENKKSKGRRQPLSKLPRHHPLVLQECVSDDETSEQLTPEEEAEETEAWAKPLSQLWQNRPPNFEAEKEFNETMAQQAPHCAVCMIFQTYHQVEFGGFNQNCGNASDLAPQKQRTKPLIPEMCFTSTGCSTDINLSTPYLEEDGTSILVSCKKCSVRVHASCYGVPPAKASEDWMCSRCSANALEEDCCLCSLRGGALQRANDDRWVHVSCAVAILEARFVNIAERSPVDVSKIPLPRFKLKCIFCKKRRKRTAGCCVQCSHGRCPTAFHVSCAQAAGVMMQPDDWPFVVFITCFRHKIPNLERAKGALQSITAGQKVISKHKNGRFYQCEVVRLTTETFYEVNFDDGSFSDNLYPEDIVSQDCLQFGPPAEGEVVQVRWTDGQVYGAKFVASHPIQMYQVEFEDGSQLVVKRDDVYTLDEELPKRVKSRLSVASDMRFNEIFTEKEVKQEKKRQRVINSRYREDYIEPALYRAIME
BAZ2B inh: BAZ2B (human) inhibition | Q9UIF8 | 4.4% of 360,000 active | AlphaScreen BAZ2B-H3K14Ac peptide displacement | AID 504333 | Potency, µM (titrated, usually from 114 µM), for inactives: top-dose activity change, negative = inhibition, actives largely listed as inhibitors; further: on the % scale 0 is the no-effect control and ±100 the full control effect; nearly all actives have a fitted effect of over 60% in size
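AlphaScreen displacement of biotin-H3(5-23)K14Ac peptide (50 nM final) from BAZ2B (50 nM final) in PBS pH 7.4, 0.01% Tween-20; complex preformed 30 min RT, then compounds (top 110 uM) 30 min RT, beads 20 min dark.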
HP1b binding inh: inhibitors of HP1-beta chromodomain binding to methylated histone tails | P83916 | AlphaScreen HP1-beta / biotin-H3K9me3 peptide binding | Potency, µM (highest dose often 114 µM), inactives show at the highest dose activity change, negative = inhibition, usual class: inhibitors | 0.56% of 390,000 active | AID 540317; further: nearly all actives have a fitted effect of over 70% in size
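AlphaScreen: HP1-beta (50 nM) preformed 30 min with biotin-H3(1-18)K9me3 peptide (50 nM) in PBS pH 7.4, 0.01% Tween-20. Compound added for 30 min at RT, then streptavidin donor/nickel chelate acceptor beads (10 ug/mL) for 30 min.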
G9a inh: blocks human histone lysine methyltransferase G9a; Q96KQ7; Potency, µM (titrated, usually from 102 µM), for the others: at the highest dose activity, negative = inhibition, most hits filed as inhibitors; G9a H3K9 monomethylation, AlphaScreen, 2 h; AID 504332; 8.8% of 350,000 active; further: on the % scale 0 is the no-effect control and ±100 the full control effect; nearly all actives have a fitted effect of over 75% in size
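Readings reflect AlphaScreen signal from monomethyl-H3K9 antibody detection. HMT at 20 nM; substrate b-H3K9 500 nM; cofactor SAM 20 uM; 2 h RT reaction; compounds tested as titrations in qHTS with 15 min preincubation.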
L3MBTL1 block: inhibitors of human L3MBTL1. 0.66% of 230,000 active. Potency, µM (top dose mostly 57.1 µM), without a hit: at the highest dose activity, negative = inhibition, most hits filed as inhibitors. AlphaScreen L3MBTL1–H3K9me1 peptide binding. Q9Y468; further: on the % scale 0 is the no-effect control and ±100 the full control effect; nearly all actives have a fitted effect of over 60% in size
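AlphaScreen assay: L3MBTL1 (50 nM final) was preincubated 30 min at room temperature with biotinylated H3(1-15)K9me1 peptide (75 nM final), then 30 min with library compounds; streptavidin donor and nickel chelate acceptor beads (10 ug/mL final) added, 30 min dark.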
GLS inh: inhibitors of human glutaminase (GLS). GLS enzymatic activity, qHTS titration. 0.21% of 410,000 active. O94925. AID 624170. Potency, µM (top dose mostly 45.5 µM), for inactives: at the highest dose activity change, negative = inhibition, usual class: inhibitors; further: on the % scale 0 is the no-effect control and ±100 the full control effect
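Read-out is an Amplex red fluorescence increase coupled through glutamate oxidase and HRP, measured before and after 30 min room-temperature incubation. hKGA is in 45 mM KH2PO4 (pH 8.2) with 0.02% Tween-20; glutamine added as 1mM solution.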
The depositor's hits bear a star; ? = inconclusive; · = no result shown; [ ] = dose if it differs, or a comment. The call rests on the fitted dose curve; in most records, active means well fitted curve in the direction sought with a large enough effect; inconclusive means small, poorly fitted or top-dose-only effect, or another doubt; inactive means no such curve, though single readings can be large; an effect the other way counts as inactive or inconclusive. Potency means the concentration at half of the fitted maximal effect.

SMILES	JMJD2A Tudor inh	BAZ2B inh	HP1b binding inh	G9a inh	L3MBTL1 block	GLS inh
CCOC(=O)c1cnc2ccccc2c1Nc1cccc(OC)c1	15.2%	34.2%	98.3%	4.9%[59 µM]	·	-5.1%
Cc1oc2ccc(O)c(CN(C)Cc3ccccc3)c2c1C(=O)Nc1cccc(Cl)c1C	-10.1%	-4.6%	15.8%	-0.9%[59 µM]	·	7.3%
CC(/C=C/c1ccco1)=N/NC(=O)OC(C)(C)C	-8.3%	-4.9%	23.1%	70.8µM*	-3.4%	10.0%
COc1ccc(CC2(C)OC(c3ccc(C)c([N+](=O)[O-])c3)=NN2C(C)=O)cc1 (stereo not given)	79.4µM*	-37.1%	70.8µM*	?	-25.5%	-2.9%
O=[N+]([O-])c1ccccc1S(=O)(=O)N1CCN(Cc2ccc3c(c2)OCO3)CC1	-27.1%[11.4 µM]	50.1µM*	15.8µM*	10µM*	-15.4%	0.6%
COCCNC(=O)c1cc2ncc(Br)cn2n1	0.0%	-1.7%	28.1%	1.8%[59 µM]	·	-10.8%
c1ccc(C[n+]2cccc3c4ccccc4ccc32)cc1	18.2%	-1.0%	34.6%	·	6.1%	-5.0%
COc1ccccc1NCC(O)Cn1c2ccccc2c2ccccc21 (stereo not given)	39.8µM*	39.8µM*	?	?	·	-0.3%
O=C(O)CNC(=O)CC1S/C(=N/N=C2\CSC(=O)N2)NC1=O (stereo not given)	7.08µM*	6.31µM*	57.9%	-26.9%	·	41.2%
Oc1cc(Br)ccc1C=Nc1ccc(N2CCCCC2)cc1	-21.4%	?	61.0%	44.7µM*	-21.9%	26.9%
CC1CCN2c3ccccc3CC3(C(=O)OC(C)(C)OC3=O)C2C1 (stereo not given)	-23.1%[57.1 µM]	·	2.6%[57 µM]	·	·	·
Cc1[nH]n(-c2ccccc2)c(=O)c1C=NCCc1ccccc1	-18.4%	-20.1%	-0.1%	-6.6%	-6.2%	16.9%
CCNc1nc(C#N)nc(NCC)n1	-21.5%[57.1 µM]	·	21.1%[57 µM]	·	·	·
O=C1C=CC(=O)c2c(O)c(N3CCN(CCOCCO)CC3)c(Br)c(O)c21	56.2µM*	·	8.91µM*	·	·	4.2%
Cc1ccc(NC(=O)Cn2c(=O)n(CC3CCCO3)c(=O)c3ccccc32)cc1 (stereo not given)	-6.5%	-1.8%	24.7%	-34.5%[59 µM]	·	3.4%
CN1CC[C@H](CN2c3ccccc3Sc3ccccc32)C1	·	·	·	15.8µM*	·	15.9%
CC(=O)N1CCN(c2ccc(NCc3ccc(Br)o3)cc2)CC1	?	?	-7.5%	3.2%[0.501 µM]	-20.0%	24.9%
COc1ccc(C2Nc3ccccc3-n3c(-c4ccccc4)c4c(=O)n(C)c(=O)n(C)c4c32)cc1 (stereo not given)	-13.9%	?	25.6%	-8.9%[59 µM]	·	-23.4%
O=C(O)CN1C(=O)/C(=C2\SC(=S)N(C(Cc3ccccc3)C(=O)O)C2=O)c2ccccc21 (stereo not given)	-26.5%	56.2µM*	-14.8%	50.1µM*	-5.6%	?
O=C1N[C@@H](Cc2cnc[nH]2)C(=O)N2CCC[C@@H]12	-8.6%	?	12.5%	20µM*	9.9%	-0.1%
O=[N+]([O-])c1ccccc1S(=O)(=O)N1CCN(Cc2ccccc2)CC1	?	?	4.1%	79.4µM*	-0.1%	2.6%
COc1cc2[nH]c(=S)n(NC(=O)c3ccccc3)c(=O)c2cc1OC	89.1µM*	?	18.8%	?	·	6.5%
CC(C)(C)C(=O)NC(=S)Nc1sc2c(c1C(N)=O)CCC2	-13.8%	-14.2%	?	5.62µM*	-11.0%	-0.1%
COc1ccc(C2Nc3ccccc3C(=O)N2c2ccccc2)cc1COc1ccc(NC(C)=O)cc1 (stereo not given)	-14.6%[57.1 µM]	·	2.3%[57 µM]	·	·	·
Nc1ccc(S(=O)(=O)N2CCCN(S(=O)(=O)c3ccc4c(c3)OCCO4)CC2)cc1	89.1µM*	·	·	·	·	·
SMILES	JMJD2A Tudor inh	BAZ2B inh	HP1b binding inh	G9a inh	L3MBTL1 block	GLS inh
CC(=O)c1ccc(N2CCN(C(=S)Nc3ccc(Oc4ccccc4)cc3)CC2)cc1	-18.9%	·	8.0%	16.5%	-7.4%	11.6%
C=CCOc1ccc(CN(C)CC(=O)Nc2ccc3c(c2)CCC3)cc1	14.1µM*	50.1µM*	-20.0%	14.1µM*	18.6%	-6.6%
O=C(Nc1ccc2c(c1)OCO2)c1cc2ncc(Br)cn2n1	?	50.1µM*	?	?	·	36.8%
O=C(CSc1nnc2c(n1)[nH]c1ccc(F)cc12)N1CCOCC1	-4.5%	-2.8%	29.0%	-1.7%	10.7%	0.7%
Cc1ccc(C(=O)NCC(=O)OCC(=O)c2ccc3ccccc3c2)cc1	-5.4%[57.1 µM]	·	11.1%[57 µM]	·	·	·
Nc1nc(-c2cc3c(cc2Cl)OCCO3)cs1	-22.8%	?	4.9%	14.1µM*	-5.4%	-5.0%
C#CCn1c(C2CC(=O)N(c3ccc(OC)cc3)C2)nc2ccccc21 (stereo not given)	-18.9%	1.2%	20.0%	-4.0%[59 µM]	·	0.8%
CCOC(=O)N1CCN(CCC(=O)c2ccc(Br)cc2)CC1	?	0.4%	4.0%	3.98µM*	·	-9.8%
CCN1C(=O)/C(=C2/C=Cc3ccccc3N2CC)SC1=S	11.2µM*	7.94µM*	?	12.6µM*	·	10.2%
O=C(NCc1ccccc1Cl)C(=O)NCC(c1ccco1)S(=O)(=O)c1cccs1 (stereo not given)	-1.3%	4.5%	34.7%	-20.4%[59 µM]	·	-0.1%
CCCn1nc(C(=O)NNC(=O)CSC(C)C(=O)Nc2cc(C)on2)c2ccccc2c1=O (stereo not given)	-2.2%	-9.3%	32.0%	22.4µM*	·	12.6%
Cc1c(/C(O)=C2/C(=O)C(=O)N(CCN3CCOCC3)C2c2ccccn2)cnn1-c1ccccc1 (stereo not given)	50.1µM*	25.1µM*	36.8%	7.94µM*	-13.9%	-1.8%
CCCC(C(=O)O)n1c(O)c(C=C2N=c3ccccc3=N2)sc1=S (stereo not given)	20µM*	-32.0%	-2.1%	?	-15.2%	7.2%
O=C(COC(=O)c1c2c(nc3ccccc13)/C(=C/c1ccco1)CC2)NC1CCCC1	?	10µM*	?	3.55µM*	4.47µM*	17.8µM*
CN1C(=O)C2(c3ccccc31)N(c1cccc(C(F)(F)F)c1)C(=O)CS2(=O)=O (stereo not given)	-9.7%	0.2%[57.1 µM]	15.6%	-6.0%[59 µM]	·	5.0%
O=S(=O)(c1ccc2c(c1)OCCO2)N1CCN(S(=O)(=O)c2ccccc2OC(F)(F)F)CC1	-11.0%	·	·	·	·	·
COc1ccc(N2CCN(CCCNC(=O)CCC(=O)N3CCOc4ccc(Cl)cc43)CC2)cc1	?	31.6µM*	-17.2%	·	·	38.9%
Cc1cc(N2CCN(C)CC2)nc2ccc(NC(=O)Nc3ccccc3Cl)cc12	-27.2%	-11.2%[57.1 µM]	4.2%	?	·	18.7%
Cc1ccc(C)c(S(=O)(=O)N2C(=S)NC(=O)C2CC(C)C)c1 (stereo not given)	-0.3%	-37.7%	47.5%	?	·	19.2%
